Screening results as filed in PubChem BioAssay.
An excerpt weighted towards active compounds, which were near 2.1% of everything screened.
FUS yeast rescue = suppressors of FUS proteinopathy in yeast; S. cerevisiae FUS-expressing, growth rescue, OD600, 24 h; Potency, µM (top dose mostly 76.6 µM), most hits filed as activators; 0.24% of 390,000 active;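 note: plate controls were DMSO vehicle for no effect and reference control for full effect; nearly all actives have a fitted effect of over 55% in size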
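Quantitative HTS measuring growth restoration of FUS-toxic yeast. Galactose-induced cells (OD 0.005) were exposed 24hr at 30C to compounds at several concentrations, then absorbance at 600 nm was recorded.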
Abeta rescue = restores growth of yeast expressing A-beta42 peptide. yeast expressing A-beta42, growth rescue, OD600, 48 h; response scale: 0% DMSO, 100% iron-clioquinol control. Potency, µM (doses to about 46.1 µM), usual class: activators. 0.063% of 410,000 active; note: nearly all actives have a fitted effect of over 55% in size
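Growth rescue measured by 600 nm absorbance after 48 h yeast culture at 30 C with compound. Values normalized between DMSO and an equimolar ferric chloride plus clioquinol control.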
TDP-43 yeast inh = rescues yeast growth from TDP-43 toxicity. TDP-43 expressing yeast growth rescue, BacTiter-Glo, 24 h. 1.8% of 410,000 active. Potency, µM (doses to about 46.1 µM), without a hit: at the top dose growth rescue (activation), hits mostly activators. AID 652104; note: % of control where 0% means no effect; nearly all actives have a fitted effect of over 50% in size
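Growth rescue of TDP-43-toxic yeast measured as ATP luminescence (BacTiter-Glo). Cells grown to mid-log in raffinose, induced in galactose at OD600=0.02, exposed to compound 24 hr at 30 deg C.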
aSyn yeast inh = inhibitors of alpha-synuclein toxicity in yeast | 0.14% of 370,000 active | Potency, µM (doses to about 46.1 µM), for the others: at the top dose growth rescue (activation), most hits filed as activators | AID 652106 | Yeast expressing alpha-synuclein, growth rescue, BacTiter-Glo, 24 h; note: % of control where 0% means no effect; nearly all actives have a fitted effect of over 65% in size
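Screening used galactose-induced yeast with toxic alpha-synuclein levels, exposed to compound for 24 hr at 30 deg C. Cell growth, read with BacTiter-Glo luminescence, gave the measured signal.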
* marks the source's active call; other numbers are inactive results; i = inactive; ? = inconclusive; . = not tested or not shown; [ ] = another dose, or the depositor's remark. Calls come from the whole dose curve; as a rule, active = well fitted curve in the direction sought with a large enough effect; inconclusive = small, poorly fitted or top-dose-only effect, or another doubt; inactive = no such curve, though single readings can be large; an effect the other way counts as inactive or inconclusive. Potency is the fitted concentration of half-maximal effect.

SMILES | FUS yeast rescue | Abeta rescue | TDP-43 yeast inh | aSyn yeast inh
O=C(NCc1nc2ccccc2[nH]1)C1=C[C@H](c2ccc(Br)cc2)C[C@H](OCc2ccc(CO)cc2)O1 | ? | i | ? | -6.6%
CN(C(=O)Cn1ncc2c1-c1ccccc1OC2)c1ccc(Br)cc1 | i | i | 17.8µM* | .
Cc1ccc(C(=O)c2cc([N+](=O)[O-])ccc2N2CCOCC2)cc1 | . | i | 35.5µM* | 14.4%
Clc1ccc(-c2cc3ccccc3nc2N2CCCC2)cc1 | i | i | -9.9% | -9.7%
COc1ccccc1N1CCN(C(=O)Nc2ccc([N+](=O)[O-])cc2)CC1 | i | i | 14.1µM* | 6.1%
COc1ccc(-c2csc(Nc3ccc(C)cn3)n2)cc1 | i | i | 12.6µM* | -31.9%
CCOc1ccc(C(=O)OCCN(CC)CC)cc1 | i | i[9.22 µM] | 21.7% | 3.4%
CCN(CC)S(=O)(=O)c1ccc(NC(=O)c2cccc3c2C(=O)N(CCOC)C3)cc1 | . | i | 2.2% | 2.5%
CC(CNC1CCCCC1)OC(=O)c1ccc([N+](=O)[O-])cc1 (stereo unspecified) | . | i | 22.1% | -7.6%
COc1ccc(CCCC(=O)NCc2ccccc2)cc1C | . | i | 17.8µM* | 9.1%
Cc1nn2c(COc3ccc(NC(=O)c4ccccc4Cl)cc3)nnc2c2ccccc12 | 22.4µM* | i | -4.1% | ?
CCO[C@@H]1OC(C(=O)O)=C[C@H](C2CCCCC2)[C@H]1CCCO | i | i | -3.5% | 2.8%
O=C(CSc1nc2nc(-c3cccs3)cc(C(F)(F)F)c2c(=O)[nH]1)Nc1c(F)c(F)c(F)c(F)c1F | i | i | . | 2.4%
O=C(O)CNC(=S)N(Cc1cccs1)C1CCCCC1 | i | i | 6.1% | -5.3%
Cc1cc(O)cc(C)c1Cl | i | i | 22.9% | 1.5%
O=Cc1ccc(-c2ccc([N+](=O)[O-])cc2Cl)o1 | i | i | 11.2µM* | 1.0%
COc1cc2ccccc2cc1C(=O)N1CCCC1 | i | i | 9.7% | 2.7%
O=C(NCc1ccncc1)C1CCN(S(=O)(=O)c2cccc(C(F)(F)F)c2)CC1 | i | i | 25.7% | 5.1%
O=C(c1ccco1)N1CCN(C(=O)c2cc(-c3ccccc3)nc3ccccc23)CC1 | i | i | -2.7% | -1.9%
CCOc1ccc(C(=O)NCC(=O)OCc2c(F)cccc2Cl)cc1 | . | i | 22.4µM* | 1.3%
COc1cccc(Nc2nnc(SCC3CCCCO3)s2)c1 (stereo unspecified) | i | i | 10µM* | -0.1%
Cc1cc(OCc2cccc(S(=O)(=O)N3CCOCC3)c2)ccc1Cl | i | i | 35.5µM* | -0.2%
Cc1onc(-c2ccccc2Cl)c1C(=O)Oc1cccc2cccnc12 | i | i | 17.8µM* | 11.4%
CC(=O)Nc1ccc(NC(=O)C2Cc3c(-c4ccco4)ccnc3O2)cc1 (stereo unspecified) | i | i | 16.9% | -2.5%
CC(C)(C)c1ccc(-n2nc(C#N)c(Cl)cc2=O)cc1 | i | i | 3.55µM* | -1.5%
SMILES | FUS yeast rescue | Abeta rescue | TDP-43 yeast inh | aSyn yeast inh
COc1cccc(OC)c1-c1nn2c(-c3ccccc3Cl)nnc2s1 | ? | i | 15.8µM* | -0.6%
C[C@H]1CN([C@@H](C)CO)C(=O)c2cc(C#CCC3CCCC3)cnc2O[C@@H]1CN(C)C(=O)CC1CC1 | i | i | 10.6% | 7.2%
CCCc1cc(C(=O)Nc2ccc(C(=O)c3ccccc3)cc2)n(C)n1 | i | i | 25.1µM* | -8.4%
Cc1cccc(OCC(=O)Nc2cccc(C(=O)OCc3cc(=O)n4c(C)csc4n3)c2)c1 | i | i | 3.8% | .
O=C(O)c1cc2[nH]c3c(c2cc1Cl)CCCC3 | i | i | . | 20µM*
CCOC(=O)n1c(=O)oc2ccc(Cl)cc21 | i | i | 10µM* | 1.4%
O=C(NCc1ccccc1Cl)c1cccc(C(F)(F)F)c1 | i | i | 35.5µM* | 7.4%
Cc1ccnc(NCc2c(O)ccc3ccccc23)c1 | i | i | -12.7% | 6.4%
O=C(O)Cc1cc2c(s1)CCCCC2 | i | i | 12.6µM* | 9.1%
Cc1occc1C(=O)NCc1ccccc1F | i | i | 9.5% | -2.1%
COC(=O)c1cn(CCOc2ccccc2OC)c2ccccc12 | i | i | ? | 14.8%
Cc1cc(C)c(C(=O)NC2CC(C)(C)Cc3c2cnn3-c2ccccc2)o1 (stereo unspecified) | i | i | 15.8µM* | -8.7%
Cc1cc(NC(=O)CSc2nnc(Cc3cccn3C)n2CCc2ccccc2)no1 | i | i | 6.3% | 1.2%
O=c1ccn(Cc2ccccc2)c(SCc2ccccc2)n1 | . | i | 7.6% | -1.1%
On1c(-c2ccco2)nc2c1CCc1nonc1-2 | i | i | 16.3% | 1.3%
COc1cccc(-c2cnc3c(NC=O)cc(-c4cc(OC)c(OC)c(OC)c4)cn23)c1 | 28.2µM* | i | ? | -19.1%
COc1ccc(CNC(=O)c2sc(=O)n(Cc3ccccc3OC)c2C)cc1 | i | i | 25.1µM* | 8.7%
CC(=O)Nc1ccc(NC(=O)COC(=O)c2cc([N+](=O)[O-])ccc2N2CCOCC2)cc1 | . | i | 0.0% | -0.7%
CCCc1nc(SCC(=O)N2CCC(Cc3ccccc3)CC2)c2c(=O)n(C)c(=O)n(C)c2n1 | i | i | 35.5µM* | 1.4%
Cc1nnc2sc(-c3ccncc3)nn12 | i | i | 8.4% | 13.2%
Cc1ccc2nc(-c3ccccc3)c(Cc3cccc(Cl)c3)n2c1 | i | i | 7.7% | -1.3%
C#CCSc1nc(C)cc(C(=O)OCC)c1C#N | i | i | 14.1µM* | -5.1%
Cc1ccc(C)c(C(=O)COC(=O)c2cccc(N3C(=O)c4c(C)nc5ccccc5c4C3=O)c2)c1 | i | i | -9.7% | -2.3%
O=C(NCC1CCCO1)c1ccc(COc2ccc(Cl)cc2)cc1 (stereo unspecified) | i | i | -11.5% | -0.1%
Cc1nc(CSc2nnc(Nc3cccc(C)c3C)s2)cs1 | . | i | 7.94µM* | 27.6%
SMILES | FUS yeast rescue | Abeta rescue | TDP-43 yeast inh | aSyn yeast inh
CCn1c2c(c(=O)n3ncc(C(=O)N4CCN(c5ccc(C(C)=O)cc5)CC4)c13)CN(Cc1ccc(OC)cc1)CC2 | ? | i | 2.8% | .
COCCCNc1nc2ccccc2nc1NS(=O)(=O)c1ccc(Cl)cc1 | i | i | -10.5% | -22.2%
COC/C=C/C1=CC(=O)C[C@H](c2ccc3c(c2)OCO3)C1 | i | i | 14.1µM* | 1.7%
O=C(N/N=C/c1ccccn1)c1[nH]c2ccc([N+](=O)[O-])cc2c1-c1ccccc1 | 31.6µM* | i | 27.3% | ?
CCOC(=O)c1cnc(-c2ccccc2)nc1C(F)(F)F | i | i | 5.4% | 1.0%
CCCc1cc(C(=O)Nc2ccc(C(=O)c3ccc(F)cc3)cc2)n(C)n1 | ? | i | ? | -22.8%
CC(C)N(Cc1nc(-c2ccccc2)no1)S(=O)(=O)c1ccccc1 | i | i | ? | 5.8%
CCn1c(/C=C/c2ccc(O)cc2)nc2ccccc2c1=O | i | i | 17.8µM* | 1.8%
